HT1080NT lethal = kills 2HG-producing HT-1080-NT fibrosarcoma cells; HT-1080-NT fibrosarcoma viability, CellTiter-Glo ATP luminescence, 48 h; Potency, µM (top dose mostly 46.1 µM), inactives show at the highest dose activity, negative = less viability, hits mostly cytotoxic; hit rate 1.6% among 360,000; AID 686970;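 also: NT is the 2HG producing partner of a matched IDH1 knockdown line; 0% = DMSO-treated cells and -100% = media-only wells without cells; nearly all actives have a fitted effect of over 55% in size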
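Read-out is CellTiter-Glo luminescence after 10 minutes at room temperature, following 48 hours' compound treatment of HT-1080-NT cells (750 cells/well, RPMI, 5% FBS, 37 degrees C).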
KB-V1 MDR tox = kills drug-selected multidrug resistant KB-V1 cells; KB-V1 MDR cells viability, CellTiter-Glo, 72 h; Potency, µM (top dose mostly 46.1 µM), most hits filed as cytotoxic; hit rate 3.4% among 400,000; also: % is scaled to controls: 0 for no effect and ±100 for the full control effect; nearly all actives have a fitted effect of over 60% in size
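KB-V1, DMEM (no phenol red) + 10% FBS; cpd pin-transferred, titration series; 72 h, 37 degrees C; CellTiter-Glo, luminescence. Data normalized, curve-fit.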
HepG2 tox = HepG2 cytotoxicity, counter-screen for TGF-b inhibitors. HepG2 CAGA-GFP viability, ATP luminescence, 18 h. Potency, µM (top dose mostly 46.1 µM), inactives show at the top dose activity change, negative = cytotoxicity, most hits filed as cytotoxic. hit rate 0.76% among 410,000
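HepG2 CAGA-GFP cells (1000/well, DMEM with 1% FBS) received compound, then TGF-beta at 500 pg/mL final, and were incubated 18 hours at 37 degrees C. Viability was read by CellTiter-Glo luminescence. Media-only wells were set as complete cell-killing and DMSO as no toxicity.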
TGFb SMAD3 inh = inhibitors of TGF-b signaling; HepG2 CAGA-GFP TGF-b/SMAD3 reporter, GFP fluorescence, 18 h; TGF-beta stimulated, 500 pg/mL final; Potency, µM (highest dose often 46.1 µM), for the others: at the top dose activity, negative = inhibition, actives largely listed as inhibitors; hit rate 1.2% among 410,000; also: % is scaled to controls: 0 for no effect and ±100 for the full control effect; nearly all actives have a fitted effect of over 65% in size
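Inhibition was scored as loss of TGF-beta-induced (500 pg/mL final, 18 hours, 37 degrees C) GFP in HEPG2 cells carrying a CAGA-GFP reporter, in DMEM with 1% FBS. Well GFP was summed per cell; Activity was normalised to unstimulated and stimulated DMSO wells, then concentration-response fitting.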
HT1080 IDH1KD tx = toxicity to HT-1080 IDH1 knockdown cells (counter line) | HT-1080 IDH1 knockdown viability, ATP luminescence, 48 h | Potency, µM (titrated, usually from 46.1 µM), for the others: at the highest dose activity, negative = toxicity, usual class: cytotoxic | hit rate 2% among 360,000 | AID 686971;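 also: 0% = DMSO wells and -100% = cell-free medium wells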
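After a 2 h attachment period, IDH1KD HT-1080 cells took pin-transferred compound for 48 h at 37 °C; ATP-based luminescence after 10 min room-temperature reagent incubation reported viability.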
KB-3-1 tox = kills parental KB-3-1 adenocarcinoma cells; KB-3-1 viability, CellTiter-Glo ATP luminescence, 72 h; hit rate 1.4% among 400,000; Potency, µM (top dose mostly 46.1 µM), most hits filed as cytotoxic; also: % is scaled to controls: 0 for no effect and ±100 for the full control effect; nearly all actives have a fitted effect of over 60% in size
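KB-3-1 cells, DMEM (no phenol red) + 10% FBS; compound by pin transfer, 72 h, 37 °C. Readout: CellTiter-Glo luminescence after 10 min. Data normalized, curve-fitted.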
The depositor's hits bear a star; i = inactive; ? = inconclusive; . = not tested or not shown. Compounds with a hit are over-represented: about 6.6% of the library has one in this group of screens. Calls follow the shape of the dose curve; as a rule, active = well fitted curve in the direction sought with a large enough effect; inconclusive = small, poorly fitted or top-dose-only effect, or another doubt; inactive = no such curve, though single readings can be large; an effect the other way counts as inactive or inconclusive. Potency is read from the fitted curve at half-maximal effect.

SMILES	HT1080NT lethal	KB-V1 MDR tox	HepG2 tox	TGFb SMAD3 inh	HT1080 IDH1KD tx	KB-3-1 tox
O=C(Nc1ccc(Cl)c(C(F)(F)F)c1)C1CCCN(S(=O)(=O)c2cccc3cccnc23)C1 (stereo unspecified)	.	i	-25%	?	.	i
COc1ccc(NC(=O)N2CCN(c3nc(-c4cccc(OC)c4)cs3)CC2)cc1	-10%	12µM*	-26%	-8%	?	?
CCCCNCc1cc(Cl)c(OCCC)c(OCC)c1	?	16µM*	-34%	-7%	?	i
Cc1ccc(C)c(N2CCN(c3ncnc4onc(C)c34)CC2)c1	.	?	-22%	?	.	?
CCOC(=O)c1cccc(NC(=O)c2cnc(N3CCCCC3)c3ccccc23)c1	.	i	-21%	?	.	?
COc1ccc(NC(=O)Cn2c(=O)oc3cc(S(=O)(=O)NCc4ccccc4)ccc32)c(OC)c1	.	i	-32%	0%	.	?
CN(C)C(=O)Oc1c(Cl)cc(Cl)c2cccnc12	-1%	i	4%	1%	6%	i
O=c1c2ccccc2nc(-c2ccccc2)n1-c1ccccc1	-4%	?	-14%	?	0%	i
CC(C)CCOP(=O)(c1ccc(N(C)C)cc1)C(O)c1ccc(C(C)C)cc1 (stereo unspecified)	-27%	?	-113%	?	-11%	i
CCOC(=O)c1cc(-c2ccccc2)n(CCCC(=O)Nc2ccc(C)c(C)c2)c1C	.	i	-24%	?	.	i
CCOC(=O)C1(c2ccccc2)CCN(CCC(=O)Nc2cccc(Br)c2)CC1	18µM*	?	-166%	?	23µM*	?
O=C(c1ccccc1)C(CN1CCCC1)c1ccccc1 (stereo unspecified)	21µM*	5.2µM*	5.6µM*	?	13µM*	5.2µM*
Oc1c(Br)c(Br)c(Br)c(Br)c1Br	26µM*	i	-32%	?	?	i
Cc1ccc2c(C)c3ccc4ccccc4c3c[n+]2c1	-29%	i	-9%	?	23µM*	?
Cc1oc(-c2ccccc2)nc1CN1C(=O)CN=C(c2ccccc2)c2ccccc21	-1%	?	3%	-10%	-1%	i
C=C1C(=O)O[C@@H]2C[C@@H](C)[C@@H]3C=CC(=O)[C@@]3(C)[C@@H](OC(=O)CC(=O)O[C@H]3[C@@H]4C(=C)C(=O)O[C@@H]4C[C@@H](C)[C@@H]4C=CC(=O)[C@]43C)[C@H]12	?	i	0.56µM*	0.25µM*	0.23µM*	i
CN1C(=O)NC(=O)/C(=C\C=C\c2ccccc2[N+](=O)[O-])C1=O	?	i	-19%	11µM*	12µM*	?
CC(=O)c1ccc(NC(=O)c2sc3nc4c(cc3c2N)N2CCC4CC2)cc1	.	23µM*	-40%	1%	.	?
Cc1ccc(OCC(=O)Nc2ccc(Cl)cc2C(=O)c2ccccc2)cc1C	.	.	-4%	0%	.	.
Clc1ccc2c(c1)C(OC1CN3CCC1CC3)c1ccccc1CS2 (stereo unspecified)	-25%	16µM*	-111%	?	?	?
O=C1NC(=O)C2(Cc3ccccc3N3CCOCC32)C(=O)N1c1ccccc1 (stereo unspecified)	?	?	13%	-9%	18µM*	?
CCOP(=O)(c1ccc(N(C)C)cc1)C(O)c1cccnc1 (stereo unspecified)	14%	i	20%	17%	20%	i
COc1cc2c(c(OC)c1OC)-c1ccc(O)c(=O)cc1C(NC(C)=O)CC2 (stereo unspecified)	0.0052µM*	?	-2%	?	0.041µM*	0.0082µM*
Cn1c(=O)oc2cc(S(=O)(=O)N3CCC(C(=O)N4CCc5ccccc5C4)CC3)ccc21	-2%	i	-6%	?	6%	i
Cc1nn(C(C)(C)C)c(C)c1/C=N/OC(=O)Nc1ccc(Cl)c(Cl)c1	-4%	i	-78%	18µM*	-4%	i
SMILES	HT1080NT lethal	KB-V1 MDR tox	HepG2 tox	TGFb SMAD3 inh	HT1080 IDH1KD tx	KB-3-1 tox
Cc1cc(C)cc(NC(=O)CN2C(=O)CN=C(c3ccccc3)c3cc(Cl)ccc32)c1	.	.	-46%	?	.	.
CCOC(=O)C(O)(c1ccc(N(C)C(=O)COc2ccccc2)cc1)C(F)(F)F (stereo unspecified)	-7%	i	-2%	2%	7%	i
COc1ccc(NC(=O)CN2C(=O)C(C)N=C(c3ccccc3F)c3cc(Cl)ccc32)c(OC)c1 (stereo unspecified)	.	.	-15%	?	.	.
CC(C)(C)c1ccc(/C=C2\Oc3cc(OC(=O)N4CCOCC4)ccc3C2=O)cc1	21µM*	i	-23%	?	18µM*	i
Cc1ccc(-n2nc3c(N4CCC(C(=O)NCCc5ccccc5)CC4)nnc(C)c3c2C)cc1	.	i	-27%	?	.	i
C[C@@H]1CN([C@H](C)CO)C(=O)CCCn2cc(nn2)CO[C@H]1CN(C)C(=O)Oc1cccc2ccccc12	6%	i	10µM*	?	12%	i

Screening results from PubChem BioAssay.
